# From PubChem BioAssay (EPA / NIEHS)
# Results filed as inconclusive are left out. Activity calls are given as the source filed them. Rule for the calls, unless noted: active = hit-call score of the fitted dose curve at least 0.9, where 1 is the maximum; inconclusive = response in the unintended direction; inactive = score below 0.9.
# Columns and labels:
# PGR (gene 5241) [1] = target: PGR (gene 5241) (UniProt P06401); experiment: TOX21_PR_BLA_Followup_Antagonist_ratio: Tox21 HEK293 Progesterone Receptor (PR) Antagonism Beta-lactamase Follow-Up Assay, Ratio (AID 2283934);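 note: PR-UAS-bla HEK293T cells stimulated with 1 nM R5020 agonist for 16 hr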
# Sequence of PGR (gene 5241) (P06401 whole entry, looked up): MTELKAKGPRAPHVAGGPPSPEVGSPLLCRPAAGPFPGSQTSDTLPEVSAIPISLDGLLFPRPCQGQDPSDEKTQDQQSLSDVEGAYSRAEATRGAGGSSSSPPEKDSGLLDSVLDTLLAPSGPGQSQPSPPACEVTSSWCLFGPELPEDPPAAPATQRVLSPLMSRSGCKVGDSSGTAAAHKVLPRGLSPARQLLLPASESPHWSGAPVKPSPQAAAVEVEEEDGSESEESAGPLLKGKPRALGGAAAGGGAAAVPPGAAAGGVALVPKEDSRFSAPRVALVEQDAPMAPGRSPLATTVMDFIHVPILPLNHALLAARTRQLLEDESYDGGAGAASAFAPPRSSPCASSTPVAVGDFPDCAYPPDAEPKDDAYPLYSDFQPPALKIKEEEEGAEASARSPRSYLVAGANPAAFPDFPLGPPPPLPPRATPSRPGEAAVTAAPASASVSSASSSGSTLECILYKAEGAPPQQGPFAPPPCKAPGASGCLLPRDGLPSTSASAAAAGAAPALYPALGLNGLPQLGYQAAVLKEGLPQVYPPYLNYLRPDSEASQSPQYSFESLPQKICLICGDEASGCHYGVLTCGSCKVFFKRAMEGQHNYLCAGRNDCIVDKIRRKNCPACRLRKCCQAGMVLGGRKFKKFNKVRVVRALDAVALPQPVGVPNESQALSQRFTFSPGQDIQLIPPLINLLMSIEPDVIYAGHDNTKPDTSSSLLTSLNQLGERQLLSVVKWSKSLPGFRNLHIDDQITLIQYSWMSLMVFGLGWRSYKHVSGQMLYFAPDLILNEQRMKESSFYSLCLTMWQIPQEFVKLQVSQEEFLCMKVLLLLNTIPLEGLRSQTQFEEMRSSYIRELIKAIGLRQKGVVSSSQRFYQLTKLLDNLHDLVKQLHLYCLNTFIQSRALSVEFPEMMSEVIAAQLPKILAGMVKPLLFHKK
# Summary of the method: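 Cells are plated, rested 6 hr, then dosed with test compound in DMSO and challenged with 1 nM promegestone. After 16 hr incubation, substrate loading for 2 h at room temperature precedes fluorescence reading; viability is measured in the same wells.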
# [2] = TOX21_PR_BLA_Followup_Agonist_viability: Viability Assessment in the Tox21 HEK293 Progesterone Receptor (PR) Agonism Beta-lactamase Follow-Up Assay (AID 2283935);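 note: signal loss means lower viability so actives are cytotoxic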
# Summary of the method: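 Cells were plated in medium with 2% charcoal-stripped FBS and rested 6 hr. Compounds in DMSO were then added for 16 hr at 37C, followed by the FRET substrate step and CellTiter-Glo luminescence after 30 min.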
# [3] = TOX21_PR_BLA_Followup_Antagonist_viability: Viability Assessment in the Tox21 HEK293 Progesterone Receptor (PR) Antagonism Beta-lactamase Follow-Up Assay (AID 2283936);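 note: cells exposed to compound with R5020 agonist for 16 h; hits lower the luminescence signal meaning cytotoxicity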
# Summary of the method: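 PR-UAS-bla HEK293T cells in medium with 2% charcoal-stripped FBS were treated with compounds plus R5020 for 16 hr at 37C. After the beta-lactamase read, CellTiter-Glo was added to the same wells and luminescence read after 30 min at room temperature.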
# PGR (gene 5241) [4] = target: PGR (gene 5241) (UniProt P06401); experiment: TOX21_PR_LUC_Followup_Antagonist: Tox21 HEK293 Progesterone Receptor (PR) Antagonism Luciferase Follow-Up Assay (AID 2283938);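 note: curve fitted upward as signal gain over DMSO baseline despite antagonist label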
# Summary of the method: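 Cells are grown 5 days in charcoal-stripped-FBS assay medium, plated, left 5 h, then dosed with compound and incubated 16 h. ONE-Glo reagent is added and luminescence read after 30 min.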
# [5] = TOX21_PR_LUC_Followup_Antagonist_viability: Viability Assessment in the Tox21 HEK293 Progesterone Receptor (PR) Antagonism Luciferase Follow-Up Assay (AID 2283940)
# Summary of the method: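 HEK293-PR-A-luc, 3,000 cells/well; 5 h at 37C/0% CO2; compound pin transfer; 16 h incubation; CellTiter-Glo ATP luminescence, signal loss = cytotoxicity.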
# [6] = TOX21_PR_LUC_Followup_Agonist_viability: Viability Assessment in the Tox21 HEK293 Progesterone Receptor (PR) Agonism Luciferase Follow-Up Assay (AID 2283941);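 note: loss of signal means cytotoxicity so actives lower viability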
# Summary of the method: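 Multiplexed viability endpoint of the PR agonist luciferase follow-up: HEK293-PR-A-luc cells treated 16 h at 37C, with viability scored as decrease in CellTiter-Glo ATP signal.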
# [7] = CEETOX_H295R_ESTRADIOL_noMTC: CeeTox H295R High-throughput Steroidogenesis Assay for Estradiol, maximum tolerated concentration (MTC) filtered results only (AID 2283919; active = hit-call score of the fitted dose curve at least 0.9, where 1 is the maximum; inactive = score below 0.9); conditions: actives raise or lower the signal
# Summary of the method: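 Readout: dansyl-derivatized estradiol quantified by LC-MS/MS in medium from H295R cells dosed 48 h (0.1% DMSO) following 48 h forskolin (10 uM) prestimulation. Gain or loss of signal fitted against DMSO; no MTC filtering applied.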
# [8] = CEETOX_H295R_PROG_noMTC: CeeTox H295R High-throughput Steroidogenesis Assay for Progesterone (PROG), maximum tolerated concentration (MTC) filtered results only (AID 2283920; active = hit-call score of the fitted dose curve at least 0.9, where 1 is the maximum; inactive = score below 0.9); conditions: actives raise or lower the signal
# Summary of the method: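 Progesterone synthesis in the human adrenal line H295R is measured by HPLC-MS/MS after 48 h chemical exposure following 48 h forskolin (10 uM) stimulation. Activity in either direction is fitted relative to DMSO.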
# [9] = CEETOX_H295R_ESTRONE_noMTC: CeeTox H295R High-throughput Steroidogenesis Assay for Estrone, maximum tolerated concentration (MTC) filtered results only (AID 2283921; active = hit-call score of the fitted dose curve at least 0.9, where 1 is the maximum; inactive = score below 0.9); conditions: actives raise or lower the signal
# Summary of the method: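 Estrone in spent medium, quantified by tandem MS following dansyl chloride derivatization, after 48 h chemical exposure (0.1% DMSO) of forskolin-prestimulated (10 uM, 48 h) H295R cells; concentrations not MTC-filtered, bidirectional fit against DMSO.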
# [10] = CEETOX_H295R_TESTO_noMTC: CeeTox H295R High-throughput Steroidogenesis Assay for Testosterone (TESTO), maximum tolerated concentration (MTC) filtered results only (AID 2283924; active = hit-call score of the fitted dose curve at least 0.9, where 1 is the maximum; inactive = score below 0.9); conditions: actives raise or lower the signal
# Summary of the method: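 Medium testosterone, measured by HPLC-MS/MS after liquid-liquid extraction, was fitted in both directions relative to DMSO without MTC filtering. Adrenal H295R cells received 48 h chemical exposure (0.1% DMSO final) after 48 h forskolin (10 uM) prestimulation; viability by MTT.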
# [11] = CCTE_Harrill_HTTr_Viability_DMEM_6hr: (Pilot) CCTE's 6-hour Cell Viability Assessment for the High-Throughput Transcriptomics (HTTr) Platform, in MCF-7 cells cultured in DMEM + 10% fetal bovine serum, Harrill Lab (AID 2283973; active = hit-call score of the fitted dose curve at least 0.9, where 1 is the maximum; inactive = score below 0.9)
# Summary of the method: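 Propidium iodide uptake imaged by high-content analysis after six hours of chemical treatment in an eight-concentration series. Cells: MCF-7 grown in DMEM with 10% fetal bovine serum; DMSO as baseline.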
# [12] = CCTE_Harrill_HTTr_Viability_DMEM_12hr: (Pilot) CCTE's 12-hour Cell Viability Assessment for the High-Throughput Transcriptomics (HTTr) Platform, in MCF-7 cells cultured in DMEM + 10% fetal bovine serum, Harrill Lab (AID 2283974; active = hit-call score of the fitted dose curve at least 0.9, where 1 is the maximum; inactive = score below 0.9)
# Summary of the method: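 Propidium iodide dye exclusion imaged by high-content microscopy after 12 h chemical exposure (eight concentrations) of MCF-7 cells grown in DMEM plus 10% FBS; values fitted in both directions relative to DMSO.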
# PGR (gene 5241) [13] = target: PGR (gene 5241) (UniProt P06401); experiment: TOX21_PR_BLA_Followup_Agonist_ratio: Tox21 HEK293 Progesterone Receptor (PR) Agonism Beta-lactamase Follow-Up Assay, Ratio (AID 2283933)
# Summary of the method: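 Cells were seeded and held 6 hr before compound addition, exposed for 16 hr at 37C, then given FRET substrate for 2 hr at room temperature. Agonism was scored from the blue/green substrate cleavage ratio against DMSO controls.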
# PGR (gene 5241) [14] = target: PGR (gene 5241) (UniProt P06401); experiment: TOX21_PR_LUC_Followup_Agonist: Tox21 HEK293 Progesterone Receptor (PR) Agonism Luciferase Follow-Up Assay (AID 2283937; active = hit-call score of the fitted dose curve at least 0.9, where 1 is the maximum; inactive = score below 0.9)
# Summary of the method: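 Seed HEK293-PR-A-luc cells, wait 5 h, add compounds in DMSO, incubate 16 h at 37C, add ONE-Glo, read luminescence after 30 min. Activity is increase over DMSO controls; run with a viability counter-screen.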
# [15] = target: Thyroid hormone receptor alpha (Rattus norvegicus) + Thyroid hormone receptor beta (Rattus norvegicus) (UniProt P18113+P63059); experiment: TOX21_TR_LUC_GH3_Antagonist_Followup: Tox21 GH3 Thyroid Hormone Receptor Antagonism Luciferase Follow-Up Assay (AID 2283942)
# Summary of the method: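 In a GH3 luciferase reporter line, test chemicals spanning 92 uM to 5nM final are co-incubated 24 h with 1.0 nM T3. Activity is expressed as relative luminescence units and analysed relative to DMSO.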
# THRA (gene 7067) = THRA (gene 7067) (UniProt P10827); experiment: TOX21_TRA_COA_Antagonist_Followup_ratio: Tox21 Thyroid Hormone Receptor alpha Antagonism through Coactivator Recruitment Follow-Up Assay, Ratio (AID 2283953)
# Sequence of THRA (gene 7067) (P10827 whole entry, looked up, the tested form may be a part): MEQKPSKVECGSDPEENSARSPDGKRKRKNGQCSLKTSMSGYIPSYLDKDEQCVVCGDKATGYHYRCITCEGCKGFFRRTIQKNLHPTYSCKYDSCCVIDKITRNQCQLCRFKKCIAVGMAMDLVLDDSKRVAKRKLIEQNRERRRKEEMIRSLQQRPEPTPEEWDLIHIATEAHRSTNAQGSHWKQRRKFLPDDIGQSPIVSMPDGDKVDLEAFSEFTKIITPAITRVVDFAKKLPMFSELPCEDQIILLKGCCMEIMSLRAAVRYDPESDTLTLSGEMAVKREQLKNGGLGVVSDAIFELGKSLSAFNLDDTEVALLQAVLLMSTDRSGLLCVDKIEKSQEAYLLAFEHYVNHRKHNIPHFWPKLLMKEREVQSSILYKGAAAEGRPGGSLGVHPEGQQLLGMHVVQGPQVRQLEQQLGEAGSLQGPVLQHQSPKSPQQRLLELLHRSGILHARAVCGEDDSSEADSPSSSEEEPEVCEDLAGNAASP
# Summary of the method: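 GST-TRα LBD 2.5 nM, BSA 0.10%, + cpd; then FITC-SRC-2 peptide 200 nM + Tb-anti-GST Ab 2 nM. TR-FRET ratio 520/495 nm. Norm: DMSO = 0%, T3 = 100%.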
# THRB (gene 7068) [16] = target: THRB (gene 7068) (UniProt P10828); experiment: TOX21_TRB_BLA_Antagonist_Followup_ratio: Tox21 Thyroid Hormone Receptor beta Antagonism Beta-lactamase (BLA) Follow-Up Assay, Ratio (AID 2283958)
# Sequence of THRB (gene 7068) (P10828 whole entry, looked up, the tested form may be a part): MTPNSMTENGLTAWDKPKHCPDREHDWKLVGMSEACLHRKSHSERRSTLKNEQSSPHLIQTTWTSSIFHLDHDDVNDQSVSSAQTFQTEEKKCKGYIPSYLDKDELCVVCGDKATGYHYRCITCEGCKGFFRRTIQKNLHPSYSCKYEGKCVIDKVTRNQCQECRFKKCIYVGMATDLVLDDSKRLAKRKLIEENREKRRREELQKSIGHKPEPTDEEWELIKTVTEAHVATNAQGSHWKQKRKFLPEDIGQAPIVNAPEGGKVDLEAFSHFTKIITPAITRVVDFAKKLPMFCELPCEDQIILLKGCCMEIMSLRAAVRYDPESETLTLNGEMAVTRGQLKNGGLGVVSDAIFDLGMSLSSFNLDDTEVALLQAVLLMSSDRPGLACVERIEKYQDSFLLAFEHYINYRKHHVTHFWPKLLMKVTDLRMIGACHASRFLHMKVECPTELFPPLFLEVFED
# Summary of the method: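 Cells were plated and allowed to attach for 5 h, then dosed with compounds in DMSO at 11 concentrations for 18 h at 37C. Beta-lactamase reporter activity was measured via CCF4-AM FRET as the 460:530 nm ratio.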
# [17] = TOX21_TRB_BLA_Antagonist_Followup_viability: Viability Assessment in the Tox21 Thyroid Hormone Receptor beta Antagonism Beta-lactamase (BLA) Follow-Up Assay (AID 2283961)
# Summary of the method: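 TRβ-bla HEK293T (human TRβ LBD fused to GAL4 DBD), 3,000 cells/well, 2% charcoal-stripped FBS, phenol red-free medium; 18 h compound exposure, 37C; CellTiter-Glo 30 min RT; luminescence, loss-of-signal readout.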
# THRB (gene 7068) [18] = target: THRB (gene 7068) (UniProt P10828); experiment: TOX21_TRB_COA_Antagonist_Followup_ratio: Tox21 Thyroid Hormone Receptor beta Antagonism through Coactivator Recruitment Follow-Up Assay, Ratio (AID 2283967)
# Summary of the method: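 Coactivator (SRC-2) recruitment to purified GST-TRβ ligand-binding domain is monitored by terbium-to-fluorescein energy transfer, emission ratio 520:495 nm. DMSO wells define 0% and T3 wells 100% activity.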
# [19] = target: Retinoic acid receptor RXR-alpha (Homo sapiens) (UniProt P19793); experiment: TOX21_TR_RXR_BLA_Antagonist_Followup_ratio: Tox21 Thyroid Hormone Receptor beta Retinoid X Receptor alpha (RXRa) Antagonism Beta-lactamase (BLA) Follow-Up Assay, Ratio (AID 2283972)
# Sequence of Retinoic acid receptor RXR-alpha (Homo sapiens) (P19793 whole entry, looked up): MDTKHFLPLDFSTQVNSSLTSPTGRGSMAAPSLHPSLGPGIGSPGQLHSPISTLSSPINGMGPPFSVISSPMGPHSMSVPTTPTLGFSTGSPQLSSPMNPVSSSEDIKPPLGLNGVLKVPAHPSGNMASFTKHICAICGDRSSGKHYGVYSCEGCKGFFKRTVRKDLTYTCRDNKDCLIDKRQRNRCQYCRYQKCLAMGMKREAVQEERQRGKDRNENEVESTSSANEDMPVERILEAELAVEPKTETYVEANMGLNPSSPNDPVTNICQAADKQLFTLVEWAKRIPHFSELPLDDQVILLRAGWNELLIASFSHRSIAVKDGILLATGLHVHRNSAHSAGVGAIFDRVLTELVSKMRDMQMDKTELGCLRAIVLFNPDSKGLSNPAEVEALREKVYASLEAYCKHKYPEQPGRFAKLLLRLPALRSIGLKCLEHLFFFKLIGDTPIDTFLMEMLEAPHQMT
# Summary of the method: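 HEK293T RXRa-bla, 2% charcoal-stripped FBS medium, 16 h compound exposure at 37C, qHTS 11 conc x3. CCF4 FRET ratio ch2/ch1 (460:530), DMSO = baseline, loss-of-signal fit.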
structure (smiles),measurement,setting,value
N#Cc1c[nH]cc1-c1cccc2c1OC(F)(F)O2,AC50,PGR (gene 5241) [1],2.42 µM (active)
same,outcome,[2],inactive
same,outcome,[3],inactive
same,AC50,PGR (gene 5241) [4],7.11 µM (active)
same,outcome,[5],inactive
same,outcome,[6],inactive
COC(=O)c1c(C(F)F)nc(C(F)(F)F)c(C2=NCCS2)c1CC(C)C,outcome,[7],inactive
same,AC50,[8],13.8 µM (active)
same,outcome,[9],inactive
same,outcome,[10],inactive
CCOC(=O)C(C)OC(=O)c1cc(Oc2ccc(C(F)(F)F)cc2Cl)ccc1[N+](=O)[O-] (configuration not stated),outcome,[11],inactive
same,outcome,[12],inactive
CC1(C)CCC(=Cc2ccc(Cl)cc2)C1(O)Cn1cncn1 (configuration not stated),outcome,PGR (gene 5241) [13],inactive
same,outcome,PGR (gene 5241) [1],inactive
same,outcome,[2],inactive
same,outcome,[3],inactive
same,outcome,PGR (gene 5241) [14],inactive
same,outcome,PGR (gene 5241) [4],inactive
same,outcome,[5],inactive
same,outcome,[6],inactive
CO/N=C(/C1=NOCCO1)c1ccccc1Oc1ncnc(Oc2ccccc2Cl)c1F,AC50,[15],16.5 µM (active)
same,outcome,THRA (gene 7067),inactive
same,AC50,THRB (gene 7068) [16],54.6 µM (active)
same,AC50,[17],38.3 µM (active)
same,outcome,THRB (gene 7068) [18],inactive
same,outcome,[19],inactive
CCN(CC)C(=O)C(C)Oc1cccc2ccccc12 (configuration not stated),AC50,PGR (gene 5241) [1],28.4 µM (active)
same,outcome,[2],inactive
same,outcome,[3],inactive
same,outcome,PGR (gene 5241) [4],inactive
same,outcome,[6],inactive
C=CCOC(=O)C(C)(C)OC(=O)c1cc(-n2c(=O)cc(C(F)(F)F)n(C)c2=O)ccc1Cl,outcome,[11],inactive
same,outcome,[12],inactive
Cc1c(COC(=O)[C@@H]2[C@H](/C=C(\Cl)C(F)(F)F)C2(C)C)cccc1-c1ccccc1,outcome,[11],inactive
same,outcome,[12],inactive
CC1(C)C(C=C(Cl)Cl)C1C(=O)OC(C#N)c1cccc(Oc2ccccc2)c1 (configuration not stated),outcome,[11],inactive
same,outcome,[12],inactive
